The record followed here is PubChem BioAssay (NCATS).

Experiment [1] can be described thus: Quantitative High-Throughput drug screen in 47 multiple myeloma cell lines against the NCATS MIPE library collection: LP1_DSMZ cell viability assay (AID 1918982). Note: nearly all actives have a fitted effect of over 35% in size. Note: potency is the fitted concentration of half-maximal effect. In a few lines: (§1)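 500 cells/well; MIPE 4.0 drugs pin-transferred; 48 h, 37C, 5% CO2. CellTiter-Glo, 5 min RT, luminescence. Controls: DMSO 100%, media 0%.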
Experiment [2] can be described thus: Quantitative High-Throughput drug screen in 47 multiple myeloma cell lines against the NCATS MIPE library collection: KMS28PE_JCRB cell viability assay (AID 1918983). Note: nearly all actives have a fitted effect of over 35% in size. Note: potency is the fitted concentration of half-maximal effect. The procedure, abridged:
as §1

Experiment [3] in a line: Quantitative High-Throughput drug screen in 47 multiple myeloma cell lines against the NCATS MIPE library collection: KMS34_JCRB cell viability assay (AID 1918985). Note: nearly all actives have a fitted effect of over 40% in size. Note: potency is the fitted concentration of half-maximal effect. In a few lines:
as §1

A short description of experiment [4]: Quantitative High-Throughput drug screen in 47 multiple myeloma cell lines against the NCATS MIPE library collection: OCIMY7_PLB cell viability assay (AID 1918987). Note: nearly all actives have a fitted effect of over 65% in size. Note: potency is the fitted concentration of half-maximal effect. The conditions noted are these: OCI-MY7 myeloma viability, CellTiter-Glo ATP, 48 h; viability (% of DMSO): at 45.8 µM (top of the series). In a few lines:
as §1

Experiment [5] is described as follows: Quantitative High-Throughput drug screen in 47 multiple myeloma cell lines against the NCATS MIPE library collection: OPM1_PLB cell viability assay (AID 1918989). Note: nearly all actives have a fitted effect of over 40% in size. Note: potency is the fitted concentration of half-maximal effect. In a few lines:
as §1

The nature of experiment [6]: Quantitative High-Throughput drug screen in 47 multiple myeloma cell lines against the NCATS MIPE library collection: SKMM1_PLB cell viability assay (AID 1919863). Note: nearly all actives have a fitted effect of over 35% in size. Note: potency is the fitted concentration of half-maximal effect. The conditions noted are these: SKMM1 myeloma viability, CellTiter-Glo ATP, 48 h; viability: hits give low values. The procedure, abridged:
as §1

The nature of experiment [7]: Quantitative High-Throughput drug screen in 47 multiple myeloma cell lines against the NCATS MIPE library collection: U266_ATCC cell viability assay (AID 1919864).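 For viability (% of DMSO control): 0% = media-only wells without cells and 100% = DMSO-only wells.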 Note: nearly all actives have a fitted effect of over 35% in size. Note: potency is the fitted concentration of half-maximal effect. In a few lines:
as §1

Experiment [8] in a line: Quantitative High-Throughput drug screen in 47 multiple myeloma cell lines against the NCATS MIPE library collection: XG6_PLB cell viability assay (AID 1919865). Note: nearly all actives have a fitted effect of over 40% in size. Note: potency is the fitted concentration of half-maximal effect. The procedure, abridged:
as §1

Experiment [9] can be described thus: Quantitative High-Throughput drug screen in 47 multiple myeloma cell lines against the NCATS MIPE library collection: XG1_PLB cell viability assay (AID 1919866). Note: nearly all actives have a fitted effect of over 35% in size. Note: potency is the fitted concentration of half-maximal effect. In a few lines:
as §1

The nature of experiment [10]: Quantitative High-Throughput drug screen in 47 multiple myeloma cell lines against the NCATS MIPE library collection: VP6_DJ cell viability assay (AID 1919867).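 For viability (% of DMSO): 100% = DMSO-only wells and 0% = wells with media alone.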 Note: nearly all actives have a fitted effect of over 40% in size. Note: potency is the fitted concentration of half-maximal effect. The procedure, abridged:
as §1

A short description of experiment [11]: Quantitative High-Throughput drug screen in 47 multiple myeloma cell lines against the NCATS MIPE library collection: UTMC2_PLB cell viability assay (AID 1919868).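 For viability (% of DMSO control): 100% = DMSO-only wells and 0% = media-only wells without cells.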 Note: nearly all actives have a fitted effect of over 55% in size. Note: potency is the fitted concentration of half-maximal effect. The conditions noted are these: CellTiter-Glo ATP luminescence, 48 h; viability (% of DMSO control): at 45.8 µM (top of the series). In a few lines: as §1
Experiment [12] in a line: Quantitative High-Throughput drug screen in 47 multiple myeloma cell lines against the NCATS MIPE library collection: PE2_PLB cell viability assay (AID 1919869).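 For viability (% of control): 100% = DMSO-only wells and 0% = cell-free media-only wells.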 Note: nearly all actives have a fitted effect of over 35% in size. Note: potency is the fitted concentration of half-maximal effect. In a few lines:
as §1

The nature of experiment [13]: Quantitative High-Throughput drug screen in 47 multiple myeloma cell lines against the NCATS MIPE library collection: PCM6_Riken cell viability assay (AID 1919870). Note: nearly all actives have a fitted effect of over 30% in size. Note: potency is the fitted concentration of half-maximal effect. The procedure, abridged:
as §1

Experiment [14] can be described thus: Quantitative High-Throughput drug screen in 47 multiple myeloma cell lines against the NCATS MIPE library collection: RPMI8226_ATCC cell viability assay (AID 1919871). Note: nearly all actives have a fitted effect of over 30% in size. Note: potency is the fitted concentration of half-maximal effect. In a few lines:
as §1

Experiment [15] can be described thus: Quantitative High-Throughput drug screen in 47 multiple myeloma cell lines against the NCATS MIPE library collection: OPM2_DSMZ cell viability assay (AID 1919872). Note: nearly all actives have a fitted effect of over 30% in size. Note: potency is the fitted concentration of half-maximal effect. The procedure, abridged: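 Relative luminescence from CellTiter-Glo served as the viability signal, referenced to DMSO-treated (100%) and cell-free medium (0%) controls. Treatment lasted 48 hours at 37C with 500 cells per well.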

Experiment [16] in a line: Quantitative High-Throughput drug screen in 47 multiple myeloma cell lines against the NCATS MIPE library collection: KMS11_JCRBsus cell viability assay (AID 1919873).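 For viability (% of control): 100% = DMSO-only wells and 0% = media-only wells without cells.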 Note: nearly all actives have a fitted effect of over 50% in size. Note: potency is the fitted concentration of half-maximal effect. The procedure, abridged: as §1
The nature of experiment [17]: Quantitative High-Throughput drug screen in 47 multiple myeloma cell lines against the NCATS MIPE library collection: KMS28BM_JCRB cell viability assay (AID 1919874). Note: nearly all actives have a fitted effect of over 35% in size. Note: potency is the fitted concentration of half-maximal effect. The procedure, abridged:
as §1

A short description of experiment [18]: Quantitative High-Throughput drug screen in 47 multiple myeloma cell lines against the NCATS MIPE library collection: L363_DSMZ cell viability assay (AID 1918984). Note: nearly all actives have a fitted effect of over 40% in size. The conditions noted are these: L363 myeloma viability, CellTiter-Glo ATP luminescence, 48 h; viability (% of control): at 45.8 µM (top of the series). In a few lines: as §1
Experiment [19] can be described thus: Quantitative High-Throughput drug screen in 47 multiple myeloma cell lines against the NCATS MIPE library collection: OCIMY5_PLB cell viability assay (AID 1918988). Note: potency is the fitted concentration of half-maximal effect; nearly all actives have a fitted effect of over 65% in size. The procedure, abridged:
as §1

Records with an inconclusive call do not appear. A number with no mark means an inactive call. The source made the active and inactive calls. Calls come from the whole dose curve; as a rule, active = well fitted cell-killing curve with a large enough effect; inconclusive = small, poorly fitted or top-dose-only effect, or effect the other way; inactive = no such curve, though single readings can be large or run the other way.

`Cc1[nH]c(C=C2C(=O)Nc3ccc(S(=O)(=O)N(C)c4cccc(Cl)c4)cc32)c(C)c1C(=O)N1CCN(C)CC1`: the Potency was 18.7 µM (active) in experiment [1]; 23.5 µM (active) in experiment [2]; 20.9 µM (active) in [3]; 18.7 µM (active) in experiment [4]; 9.35 µM (active) in experiment [5]; 20.9 µM (active) in [6]. The Potency is 23.5 µM (active) in [7]; 9.35 µM (active) in experiment [8]; 11.8 µM (active) in experiment [9]; 13.2 µM (active) in experiment [10]; 11.8 µM (active) in experiment [11]; 16.6 µM (active) in experiment [12]. In addition, the Potency in experiment [13] is 14.8 µM (active); in experiment [14], 23.5 µM (active); in experiment [15] it was 20.9 µM (active); in experiment [16], 11.8 µM (active); in [17], 16.6 µM (active).
Turning to `CCCCC[C@H](O)C=C[C@H]1[C@H](O)CC(=O)[C@H]1CCCCCCC(=O)O`, the Potency result in experiment [1], in experiment [2], in [18], in experiment [8], in [9] and in experiment [13] was “inactive” in each case. For the same compound, the Potency entry in experiment [15] and in experiment [16] was “inactive” in each case. Moreover, the Potency in experiment [14] is 0.105 µM (active).
Turning to `CC1(C)C(N(O)C(=O)Nc2ccc(Cl)cc2)N(c2ccc(Cl)cc2)C(=O)N1CC(=O)NN=CC=Cc1ccc([N+](=O)[O-])o1` (stereo not drawn), the Potency in experiment [1] was 16.6 µM (active); in experiment [2] it was 8.33 µM (active); in experiment [4] it was 5.9 µM (active); in [19] it was 7.43 µM (active); in experiment [5], 11.8 µM (active); in experiment [6], 13.2 µM (active). For the same compound, the Potency in experiment [7] was 10.5 µM (active); in [8], 10.5 µM (active); in experiment [9] it was 8.33 µM (active); in [10] it was 8.33 µM (active); in experiment [11], 13.2 µM (active); in [12], 6.62 µM (active). Besides, the Potency in experiment [13] was 9.35 µM (active); in experiment [14] it was 11.8 µM (active); in [15], 18.7 µM (active); in experiment [16] it was 6.62 µM (active); in experiment [17], 8.33 µM (active).
Take `COc1ccc(Cn2ccc3ccc(C(=O)NO)cc32)cc1`: the Potency is 16.6 µM (active) in experiment [1], 9.35 µM (active) in experiment [4], 14.8 µM (active) in [8] and 9.35 µM (active) in [10]. Moreover, the Potency result in experiment [2], in experiment [14], in [15] and in experiment [17] was “inactive” each time.
Take `COc1c(C)c2c(c(O)c1CC=C(C)CCC(=O)OCCN1CCOCC1)C(=O)OC2`: the Potency in [1] is 6.62 µM (active); in experiment [2] it was 4.69 µM (active); in experiment [3] it was 5.9 µM (active); in [4] it was 3.72 µM (active); in [19], 5.26 µM (active); in experiment [5], 8.33 µM (active). Also, the Potency in experiment [6] is 4.18 µM (active); in [7] it was 8.33 µM (active); in [12], 4.18 µM (active); in [14] it was 4.18 µM (active); in experiment [15], 13.2 µM (active); in experiment [17] it was 3.32 µM (active).
Regarding `O=C(NCCCCN1CCOCC1)c1cc2ccccc2o1`, the Potency entry in [1], in [2], in [3], in experiment [5], in experiment [8] and in experiment [9] was “inactive” throughout. The Potency result in experiment [13], in experiment [14], in experiment [15], in [16] and in experiment [17] was “inactive” throughout. In addition, the viability in experiment [6] was 115%.
Consider `CN[C@@H]1[C@@H](O)[C@@H](O[C@@H]2[C@@H](O)[C@H](O[C@H]3O[C@H](CN)[C@@H](O)[C@H](O)[C@@H]3O)[C@@H](N)C[C@@H]2NC(=O)[C@@H](O)CN)OC[C@]1(C)O`, for which the Potency entry in [1], in experiment [2], in experiment [4], in experiment [5], in [8] and in experiment [9] was “inactive” throughout. The Potency entry in [10], in [12], in [13] and in experiment [15] was “inactive” throughout. Moreover, the values for the Potency in [7] and in [16] were 18.7 µM (active) and 7.43 µM (active), respectively.
`COC(=O)[C@H](c1ccccc1Cl)N1CCc2sccc2C1`: the Potency entry in [1], in experiment [2], in experiment [8], in [11], in [12] and in [13] was “inactive” in each case. Further, the Potency result in [14], in experiment [15], in [16] and in [17] was “inactive” each time. In addition, the Potency in [4] is 20.9 µM (active).
Consider `CC(C)C[C@H](NC(=O)c1cc2ccccc2s1)C(=O)N1CCN(C(=O)[C@H](CO)NS(=O)(=O)c2ccc(Cl)cc2Cl)CC1`, for which the Potency is 26.4 µM (active) in [1]; 23.5 µM (active) in experiment [2]; 23.5 µM (active) in experiment [4]; 20.9 µM (active) in experiment [19]; 20.9 µM (active) in experiment [5]; 23.5 µM (active) in [7]. Moreover, the Potency in [10] is 18.7 µM (active); in [12] it was 23.5 µM (active); in experiment [13] it was 23.5 µM (active); in experiment [16], 20.9 µM (active); in [17] it was 20.9 µM (active).
For the compound `CC(C)c1c(C(=O)Nc2ccccc2)c(-c2ccccc2)c(-c2ccc(F)cc2)n1CC[C@H](O)C[C@@H](O)CC(=O)O`, the Potency in [1] was 20.9 µM (active); in experiment [2] it was 18.7 µM (active); in experiment [4], 4.69 µM (active); in experiment [6], 18.7 µM (active); in experiment [8] it was 18.7 µM (active); in experiment [9] it was 13.2 µM (active). Also, the Potency in experiment [12] is 11.8 µM (active); in [13] it was 16.6 µM (active); in [14], 10.5 µM (active); in experiment [16], 10.5 µM (active).
With `O=C(O)C1=NC(C(=O)O)CC(C=CN2c3cc(O)c(OC4OC(CO)C(O)C(O)C4O)cc3CC2C(=O)O)=C1` (stereo not drawn), the Potency entry in experiment [1], in [2], in experiment [18], in experiment [5], in experiment [9] and in experiment [12] was “inactive” in each case. For the same compound, the Potency entry in experiment [14] and in [16] was “inactive” each time. For the same compound, the viability in experiment [6] is 117%.
With `CCCCC(C=O)NC(=O)C(CC(C)C)NC(=O)OCc1ccccc1` (stereo not drawn), the Potency is 20.9 µM (active) in experiment [1], 23.5 µM (active) in experiment [2], 14.8 µM (active) in [15] and 23.5 µM (active) in experiment [17]. The Potency entry in experiment [18], in [8], in [9] and in experiment [13] was “inactive” throughout.
For the compound `O=C(O)C1=CC(O)C(O)[C@H](O)C1` (stereo partly drawn), the Potency entry in experiment [1], in experiment [2], in experiment [3], in experiment [5], in experiment [7] and in experiment [8] was “inactive” in each case. Besides, the Potency result in experiment [9], in [12], in experiment [14], in experiment [15] and in [16] was “inactive” throughout. Further, the viability in [6] is 118%.
